Source: PubChem BioAssay (EPA / NIEHS)
“And” between values parts separate entries of the source, which are not always exact repeats. Identical values can stand only once. The source made the active and inactive calls. The calls were made as follows: active = hit-call score of the fitted dose curve at least 0.9, where 1 is the maximum; inactive = score below 0.9.

Tests used:
[1] = read-out: Tissue Factor, F3 (gene 2152); experiment: BSK_CASM3C_TissueFactor: BioMAP Diversity Plus: CASM3C Assay for Tissue Factor Biomarker Activity (AID 2283052); conditions: primary human coronary artery smooth muscle cells; actives raise or lower the signal;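 also: cell surface tissue factor protein level read by ELISA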
[2] = read-out: Interferon-gamma inducible Protein 10 (IP10), CXCL10 (gene 3627); experiment: BSK_hDFCGF_IP10: BioMAP Diversity Plus: hDFCGF Assay for Interferon-gamma inducible Protein 10 (IP10) Biomarker Activity (AID 2283053); conditions: primary human foreskin fibroblasts; actives raise or lower the signal
Method in brief: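 IP-10 levels, quantified by ELISA, are taken from human foreskin fibroblast cultures 24 h after chemical treatment, with DMSO serving as negative control and baseline for bidirectional analysis.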

[3] = read-out: Urokinase-type plasminogen activator receptor (uPAR), PLAUR (gene 5329); experiment: BSK_CASM3C_uPAR: BioMAP Diversity Plus: CASM3C Assay for Urokinase-type plasminogen activator receptor (uPAR) Biomarker Activity (AID 2283054); conditions: primary human coronary artery smooth muscle cells; actives raise or lower the signal;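 also: cell-surface uPAR protein level quantified by ELISA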
[4] = read-out: Vascular cell adhesion molecule 1 (VCAM1), VCAM1 (gene 7412); experiment: BSK_CASM3C_VCAM1: BioMAP Diversity Plus: CASM3C Assay for Vascular cell adhesion molecule 1 (VCAM1) Biomarker Activity (AID 2283055); conditions: primary human coronary artery smooth muscle cells; actives raise or lower the signal;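 also: VCAM-1 protein level quantified by ELISA on the cells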
[5] = read-out: Collagen III, COL3A1 (gene 1281); experiment: BSK_hDFCGF_CollagenIII: BioMAP Diversity Plus: hDFCGF Assay for Collagen III Biomarker Activity (AID 2283056); conditions: primary human foreskin fibroblasts; actives raise or lower the signal
Method in brief: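 Human foreskin primary fibroblasts were exposed to test chemicals for 24 h, after which collagen III was quantified by ELISA. Activity was fitted bidirectionally against DMSO as negative control and baseline.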

[6] = read-out: Epidermal growth factor receptor (EGFR), EGFR (gene 1956); experiment: BSK_hDFCGF_EGFR: BioMAP Diversity Plus: hDFCGF Assay for Epidermal growth factor receptor (EGFR) Biomarker Activity (AID 2283057); conditions: primary human foreskin fibroblasts; actives raise or lower the signal
Method in brief: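 Measured by ELISA: EGFR levels on primary human foreskin fibroblasts 24 h after chemical treatment, analysed relative to DMSO with bidirectional fitting.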

[7] = read-out: Interleukin-8 (IL8), CXCL8 (gene 3576); experiment: BSK_hDFCGF_IL8: BioMAP Diversity Plus: hDFCGF Assay for Interleukin-8 (IL8) Biomarker Activity (AID 2283058); conditions: primary human foreskin fibroblasts; actives raise or lower the signal
Method in brief: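 hDFCGF human dermal fibroblasts; 24 h chemical exposure; IL-8 by ELISA; bidirectional curve fit vs DMSO baseline; gain or loss of signal scored.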

[8] = BSK_hDFCGF_Proliferation: Cell Proliferation Assessment in the BioMAP Diversity Plus: hDFCGF Assay (AID 2283059); conditions: primary human foreskin fibroblasts;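 also: curves fitted for both rise and fall of signal versus DMSO baseline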
Method in brief: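 Total protein read at 560 nm after 0.1% SRB staining of TCA-fixed human skin fibroblasts, […]. Activity is fitted in both directions relative to DMSO as baseline.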

[9] = read-out: Macrophage colony-stimulating factor (MCSF), CSF1 (gene 1435); experiment: BSK_hDFCGF_MCSF: BioMAP Diversity Plus: hDFCGF Assay for Macrophage colony-stimulating factor (MCSF) Biomarker Activity (AID 2283060); conditions: primary human foreskin fibroblasts; actives raise or lower the signal
Method in brief: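 Human foreskin primary fibroblasts were treated with test chemical for 24 h, and M-CSF was then measured by ELISA. Data were fitted bidirectionally against DMSO as the negative control and activity baseline.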

[10] = BSK_hDFCGF_SRB: Viability Assessment in the BioMAP Diversity Plus: hDFCGF Assay (AID 2283061); conditions: primary human foreskin fibroblasts;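 also: cells exposed to compound for 24 h before the read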
Method in brief: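 Human foreskin primary fibroblasts were treated with compound and assessed 24 h after dosing. Total protein was measured by sulforhodamine B staining (0.1% SRB after 10% TCA fixation, 560 nm read) as a cytotoxicity marker, with bidirectional fitting against DMSO baseline.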

[11] = read-out: TIMP metallopeptidase inhibitor 1 (TIMP1), TIMP1 (gene 7076); experiment: BSK_hDFCGF_TIMP1: BioMAP Diversity Plus: hDFCGF Assay for TIMP metallopeptidase inhibitor 1 (TIMP1) Biomarker Activity (AID 2283062); conditions: primary human foreskin fibroblasts; actives raise or lower the signal
Method in brief: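 Primary human foreskin fibroblasts in the hDFCGF system were dosed with compound for 24 h, then TIMP-1 was measured by ELISA. Activity was fitted bidirectionally relative to DMSO control; parallel SRB staining assessed cytotoxicity.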

[12] = read-out: Monokine induced gamma interferon (MIG), CXCL9 (gene 4283); experiment: BSK_hDFCGF_MIG: BioMAP Diversity Plus: hDFCGF Assay for Monokine induced gamma interferon (MIG) Biomarker Activity (AID 2283063); conditions: primary human foreskin fibroblasts; actives raise or lower the signal
Method in brief: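 ELISA read-out of MIG from primary human dermal fibroblasts 24 h post-dosing. Gain or loss of signal fitted bidirectionally, DMSO as baseline.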

[13] = read-out: Matrix Metallopeptidase 1 (MMP1), MMP1 (gene 4312); experiment: BSK_hDFCGF_MMP1: BioMAP Diversity Plus: hDFCGF Assay for Matrix Metallopeptidase 1 (MMP1) Biomarker Activity (AID 2283064); conditions: primary human foreskin fibroblasts; actives raise or lower the signal
Method in brief: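 hDFCGF primary fibroblasts (human foreskin); chemical added; 24 h; MMP1 by ELISA; bidirectional fit vs DMSO.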

[14] = read-out: Vascular cell adhesion molecule 1 (VCAM1), VCAM1 (gene 7412); experiment: BSK_hDFCGF_VCAM1: BioMAP Diversity Plus: hDFCGF Assay for Vascular cell adhesion molecule 1 (VCAM1) Biomarker Activity (AID 2283065); conditions: primary human foreskin fibroblasts; actives raise or lower the signal
Method in brief: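 Primary human foreskin fibroblasts (hDFCGF system) were dosed with chemical and VCAM-1 was measured by ELISA 24 h later. Bidirectional curve fitting used DMSO as negative control and activity baseline.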

[15] = read-out: Plasminogen activator inhibitor-1 (PAI1), SERPINE1 (gene 5054); experiment: BSK_hDFCGF_PAI1: BioMAP Diversity Plus: hDFCGF Assay for Plasminogen activator inhibitor-1 (PAI1) Biomarker Activity (AID 2283066); conditions: primary human foreskin fibroblasts; actives raise or lower the signal
Method in brief: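 PAI-1 levels, determined by ELISA, served as the endpoint in human foreskin fibroblast cultures exposed to compound for 24 h, with DMSO as baseline.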

[16] = read-out: Intercellular Adhesion Molecule 1 (ICAM1), ICAM1 (gene 3383); experiment: BSK_KF3CT_ICAM1: BioMAP Diversity Plus: KF3CT Assay for Intercellular Adhesion Molecule 1 (ICAM1) Biomarker Activity (AID 2283067); conditions: primary human keratinocytes with fibroblasts; actives raise or lower the signal
Method in brief: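 Human keratinocyte plus foreskin fibroblast primary co-culture was exposed to chemical for 24 h. ICAM-1 was then quantified by ELISA, and the data were fit bidirectionally against DMSO as the negative control and baseline.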

[17] = read-out: Interferon-gamma inducible Protein 10 (IP10), CXCL10 (gene 3627); experiment: BSK_KF3CT_IP10: BioMAP Diversity Plus: KF3CT Assay for Interferon-gamma inducible Protein 10 (IP10) Biomarker Activity (AID 2283068); conditions: primary human keratinocytes with fibroblasts; actives raise or lower the signal
Method in brief: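 Human keratinocyte plus foreskin fibroblast primary co-culture exposed to test chemical for 24 h; IP-10 measured by ELISA. Concentration-response fitted bidirectionally against DMSO control as baseline.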

[18] = read-out: Interleukin-1 alpha (IL1a), IL1A (gene 3552); experiment: BSK_KF3CT_IL1a: BioMAP Diversity Plus: KF3CT Assay for Interleukin-1 alpha (IL1a) Biomarker Activity (AID 2283070); conditions: primary human keratinocytes with fibroblasts; actives raise or lower the signal
Method in brief: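 Chemicals were dosed onto co-cultured human keratinocytes and foreskin fibroblasts, IL-1a was quantified by ELISA at 24 h, and activity was fitted in both directions relative to DMSO controls.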

[19] = read-out: TIMP metallopeptidase inhibitor 2 (TIMP2), TIMP2 (gene 7077); experiment: BSK_KF3CT_TIMP2: BioMAP Diversity Plus: KF3CT Assay for TIMP metallopeptidase inhibitor 2 (TIMP2) Biomarker Activity (AID 2283071); conditions: primary human keratinocytes with fibroblasts; actives raise or lower the signal
Method in brief: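 Keratinocyte–fibroblast co-culture, 24 h exposure; TIMP-2 ELISA, DMSO-normalised bidirectional fit. Parallel SRB (0.1%, TCA-fixed, 560 nm) total-protein staining gauges cytotoxicity.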

[20] = BSK_KF3CT_SRB: Viability Assessment in the BioMAP Diversity Plus: KF3CT Assay (AID 2283069); conditions: primary human keratinocytes with fibroblasts;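 also: fitted for both signal gain and loss against DMSO baseline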
Method in brief: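 Keratinocytes co-cultured with foreskin fibroblasts (human primary); chemical added, 24 h; fix 10% TCA, stain 0.1% SRB, A560. Bidirectional fit vs DMSO.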

Measured: AC50

FC(F)(F)C(F)(F)C(F)(F)CI
inactive: [1] | [2] | [3] | [4] | [5] | [6] | [7] | [8] | [9] | [10] | [11] | [12] | [13] | [14] | [15] | [16] | [17] | [18] | [19]

FC(F)(F)C(F)(F)C(F)(F)C(F)(F)C(F)(F)C(F)(F)C(F)(F)Br
inactive: [1] | [2] | [3] | [4] | [5] | [6] | [7] | [8] | [9] | [10] | [12] | [13] | [14] | [15] | [16] | [17] | [20] | [18] | [19]

CC(C)(C)C(=O)CC(=O)C(F)(F)C(F)(F)C(F)(F)F
inactive: [1] | [2] | [3] | [4] | [5] | [6] | [7] | [8] | [9] | [10] | [12] | [13] | [14] | [15] | [16] | [17] | [20] | [18] | [19]

CCCCNc1ccccc1
inactive: [1] | [2] | [3] | [4] | [5] | [6] | [7] | [8] | [9] | [10] | [12] | [13] | [14] | [15] | [16] | [17] | [18] | [19]

CCCCCCC(C)OC(=O)CCCCC(=O)OC(C)CCCCCC (stereo unspecified)
inactive: [1] | [2] | [3] | [4] | [5] | [6] | [7] | [8] | [9] | [10] | [11] | [12] | [13] | [14] | [15] | [16] | [17] | [18] | [19]

O=C(O)C(F)(OC(F)(F)C(F)(OC(F)(F)C(F)(OC(F)(F)C(F)(F)C(F)(F)F)C(F)(F)F)C(F)(F)F)C(F)(F)F (stereo unspecified)
inactive: [1] | [2] | [3] | [4] | [5] | [6] | [7] | [8] | [9] | [10] | [12] | [13] | [14] | [15] | [16] | [17] | [18] | [19]

C=C(C)C(=O)OCC(F)(F)C(F)(F)C(F)(F)F
inactive: [1] | [2] | [3] | [4] | [5] | [6] | [7] | [8] | [9] | [10] | [11] | [12] | [13] | [14] | [15] | [16] | [17] | [18] | [19]

O=C(O)C(F)(F)C(F)(F)OC(F)(F)F
inactive: [1] | [2] | [3] | [4] | [5] | [6] | [7] | [8] | [9] | [10] | [12] | [13] | [14] | [15] | [16] | [17] | [20] | [18] | [19]

C=CC(=O)OCC(F)(F)C(F)(F)C(F)(F)C(F)(F)C(F)(F)C(F)(F)C(F)(F)F
inactive: [1] | [2] | [3] | [4] | [5] | [6] | [7] | [9] | [10] | [12] | [13] | [14] | [15] | [16] | [17] | [18] | [19]
active: [8] 17.5 µM and 46.3 µM

OCC(F)(F)C(F)(F)C(F)(F)F
inactive: [1] | [2] | [3] | [4] | [5] | [6] | [7] | [8] | [9] | [10] | [12] | [13] | [14] | [15] | [16] | [17] | [18] | [19]
